According to PubChem BioAssay AID1063 (University of Pittsburgh Molecular Library Screening Center, 2008):
About 18,000 (9%) of roughly 200,000 compounds were called active. What follows is part of a selection rich in actives, with near analogues and random picks from the rest. Unmarked numbers belong to inactive results. Cut-off read from the data, not from the text of the source: active = inhibition above about 50%; inactive = the rest.

experiment: antileishmanial activity against promastigotes – primary screen (AID 1063); conditions: Leishmania major promastigotes, resazurin fluorescence viability; at 10 µM; stronger effect = higher value;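 note: promastigotes grown with compound for 44 hours at 28 °C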

Row | SMILES | inhibition
1 | O=C(C(Cl)Cl)N1CCN(c2ccccn2)CC1 | 64.4% (active)
2 | Cc1cc(C)c2nc3nc(C)cc(C)c3c(N)c2c1 | 100% (active)
3 | CC(=O)C1(C)N(O)C(C)(C)C(c2cccs2)=[N+]1[O-] (configuration not stated) | -4.97%
4 | O=C(CN1C(=O)c2cccc3cccc1c23)Nc1ccccc1 | -9.01%
5 | O=C(CSc1nnc(Nc2ccccc2)s1)Nc1cccnc1Cl | 66.3% (active)
6 | C=CCn1c(CCc2ccc(OC(C)C)cc2)n[nH]c1=S | 1.12%
7 | Cc1cc(C)cc(OCC(=O)Nc2ccc(S(=O)(=O)Nc3ccccn3)cc2)c1 | 7.3%
8 | Cc1ccc(C(=O)c2ccc(N3CCN(C)CC3)c([N+](=O)[O-])c2)cc1 | 12.3%
9 | NS(=O)(=O)c1ccc(NC(=O)COC(=O)c2ccco2)cc1 | 0.53%
10 | O=C(Nc1nnc(C2CC2)s1)C1=NN(C2CCS(=O)(=O)C2)C(=O)CC1 (configuration not stated) | -3.9%
11 | Cc1ccc(C(=O)NNC(=O)c2cccs2)cc1 | 5.96%
12 | C=CCN(c1ccc(C(=O)Nc2cc(C)cc(C)c2)cc1)S(C)(=O)=O | 76% (active)
13 | O=C(NCCCn1ccnc1)C(=O)c1cn(CC(=O)N2CCCCCC2)c2ccccc12 | 10.8%
14 | S=C(NCc1ccc2c(c1)OCO2)NCc1ccco1 | 8.29%
15 | C=CCNc1scc(-c2ccccc2)[n+]1CC=C | 9.84%
16 | O=C(NCCN1CCN(Cc2ccccc2)CC1)c1cc2c(=O)[nH]c3ccccc3c2s1 | 101% (active)
17 | O=C(CCc1ccccc1)Nc1nn[nH]n1 | -3.55%
18 | C/C(=N\Nc1ncc(Cl)cc1Cl)c1cccs1 | 19%
19 | c1nnc2c3c4c(sc3ncn12)CCC4 | -5.73%
20 | Cc1nn(-c2ccccc2)c(Cl)c1/C=C/C(=O)c1ccc(O)cc1 | 44.1%
21 | COc1ccc(OCCCON2C(=O)c3ccccc3C2=O)cc1 | -2.83%
22 | CCC(=O)N(Cc1cc2cc(OC)ccc2[nH]c1=O)c1ccccc1C | 3.53%
23 | c1ccc(C2CCC(N3CCC(N4CCCCC4)CC3)CC2)cc1 (configuration not stated) | 92.2% (active)
24 | COc1ccc(NC(C)=O)cc1NC(=O)CN1CCN(c2ccccn2)CC1 | -3.06%
25 | CCOC(=O)c1cc(C#N)c(N2CCCCC2)nc1-c1ccccc1 | 53.9% (active)

Row | SMILES | inhibition
26 | Cc1nccn1CCCNC(=O)CC1C(=O)NCCN1Cc1ccc(Cl)c(F)c1 (configuration not stated) | 5.03%
27 | CCC1CCCCN1C(=O)CSc1nc2c(c(=O)n(C)c(=O)n2C)n1C (configuration not stated) | -6.11%
28 | N#CC1=C(N)N(c2ccccc2)C2=C(C(=O)CCC2)C1c1ccccc1 (configuration not stated) | 69.2% (active)
29 | COc1cc(NC(=S)NCc2ccco2)c(OC)cc1Cl | 7.75%
30 | NS(=O)(=O)c1ccc(NC(=O)COC(=O)CCc2c[nH]c3ccccc23)cc1 | -4.64%
31 | O=C(Oc1cccc(O)c1)C1CCCCC1 | -0.1%
32 | Cc1cc(N)n2nc(-c3ccc(C(C)(C)C)cc3)cc2n1 | 80.3% (active)
33 | CC(C)(C)OC(=O)N/N=C/c1cn(-c2ccccc2)nc1-c1cccnc1 | 21.8%
34 | CCOC(=O)c1ccccc1NC(=O)CSc1nc2ccccc2c(=O)[nH]1 | 6.6%
35 | CC(C)(C)CC(C)(C)NCC(O)COCCOc1ccc(Br)cc1 (configuration not stated) | 96.6% (active)
36 | CCOc1ccc(N2C(=O)Nc3ccccc3C2(O)C(=O)NCc2ccco2)cc1 (configuration not stated) | -6.71%
37 | COc1ccc(/C=C(\NC(=O)c2ccc(OC)c(OC)c2)C(=O)NCCc2c[nH]c3ccccc23)cc1 | 16%
38 | Cc1cccc(C(=O)Nc2ccccc2C(=O)NCc2cccnc2)c1 | -3.01%
39 | CCS(=O)(=O)C1=NSC2=NC(=O)/C(=C\c3cc(C)n(-c4cccc(OC)c4)c3C)C(=N)N21 | -2.58%
40 | O=C(CCC(=O)c1cccs1)NCc1ccccc1 | -10.9%
41 | COc1ccccc1CC(=O)Nc1ccc([N+](=O)[O-])cc1OC | -0.93%
42 | Cc1[nH][nH]c(=O)c1C(c1ccc(-c2ccc(Cl)cc2)o1)c1c(C)[nH][nH]c1=O | 100% (active)
43 | CCC(=O)c1ccc(OCC(O)CN2CC(C)OC(C)C2)cc1 (configuration not stated) | 87.5% (active)
44 | COc1ccc(C(=O)NC(=O)CSc2nnc(-c3ccco3)n2-c2ccccc2)cc1 | -4.51%
45 | COc1ccccc1N(CC(=O)N1CCCCC1)S(=O)(=O)c1ccccc1 | -2.25%
46 | CCN(Cc1nc2ccccc2c(=O)[nH]1)Cc1cc(=O)oc2cc(C)c(C)cc12 | 73.8% (active)
47 | O=[N+]([O-])c1cccc(-c2nnc3c4ccccc4c4ccccc4n23)c1 | 22%
48 | CN(C)CCCN(C(=O)COc1ccccc1)c1nc2c(Cl)cccc2s1 | 1.9%
49 | Cc1ccc(OCC(O)CN2CCN(CC(O)COc3ccc(C)cc3Cl)CC2)c(Cl)c1 (configuration not stated) | -0.86%
50 | CN1CCN(c2nc(Nc3ccc(O)cc3)nc3ccccc23)CC1 | 99.9% (active)

Row | SMILES | inhibition
51 | CC1CCCN(CC(O)COc2ccc3c(c2)OCO3)C1 (configuration not stated) | 54.4% (active)
52 | CCc1cc2c(=O)c(-c3ccc(F)cc3)c(C(F)(F)F)oc2cc1OCC(=O)O | 0.79%
53 | CC(=O)c1cc(C#N)c(N2CC(C)OC(C)C2)nc1C (configuration not stated) | -0.03%
54 | Cc1ccccc1Nc1nc(N)nc(CSc2ccccc2)n1 | 58.8% (active)
55 | COc1ccc(S(=O)(=O)N2CCCCC2)cc1Br | -0.43%
56 | O=C(CN1CCN(c2nc(-c3ccccc3)cs2)CC1)NCc1ccc2c(c1)OCO2 | 1.96%
57 | Cc1ccc(NC(=O)CC(=O)Nc2ccc(C)cc2)cc1 | -5.48%
58 | CN1C(=O)/C(=C\c2ccc(-c3ccccc3)o2)SC1=S | -6.51%
59 | CC(C)(C)c1cnnn1-c1ccc([N+](=O)[O-])cc1 | -0.24%
60 | COc1ccc(CCN(C(=O)COc2ccccc2)c2nc(-c3ccccc3)cs2)cc1OC | 52.1% (active)
61 | CC(C)(O)C#Cc1ncc(C(F)(F)F)cc1Cl | -3.82%
62 | CCOc1ccc(S(=O)(=O)Nc2nccs2)cc1 | -5.45%
63 | C/C(=N\NC(=S)NCc1ccccc1)c1ccc(Cl)cc1 | 1.34%
64 | O=C(CSCc1ccc(Cl)cc1)N1CCCCC1 | -3.7%
65 | CCOc1cc(NC(=S)NCCCOC)c(OCC)cc1NC(=O)c1ccco1 | 36.4%
66 | CC(C)(C)[C@H]1C=C(C(=O)NCc2ccccc2)O[C@@H](OCc2ccc(CO)cc2)C1 | 20.8%
67 | OCC1(CCc2ccccc2)CCN(Cc2ccc3nsnc3c2)CC1 | 88.2% (active)
68 | C/C(=N/NC(=O)c1ccc(NC(=O)c2ccc(F)cc2)cc1)c1ccccc1 | -6.46%
69 | Cc1cccc(N(CC(O)CN(C)C)S(=O)(=O)c2ccccc2)c1 (configuration not stated) | 95.9% (active)
70 | COc1ccc(CCNC(=O)c2cc3sccc3n2C)cc1OC | 7.15%
71 | COc1ccccc1NC(=O)C1=C(C)Nc2nnnn2C1c1cccc(Br)c1 (configuration not stated) | 95.7% (active)
72 | O=C(Nc1ccc2c(c1)C(=O)OC2)Nc1cccc2ccccc12 | -3.46%
73 | CO/N=C/c1cn(-c2ccc(Cl)cc2)nn1 | -1.77%
74 | COCCn1c(C)cc(C(=O)COC(=O)/C=C/c2cccc(OC)c2)c1C | 0.63%
75 | O=C(CCC(=O)Nc1ccccc1)N/N=C/c1ccccc1F | 0.99%

Row | SMILES | inhibition
76 | O=C(CSc1ncn[nH]1)NCc1ccc2c(c1)OCO2 | -2.48%
77 | OC(COCC1COc2ccccc2O1)CN1CCN(c2ccc(F)cc2)CC1 (configuration not stated) | 12%
78 | COc1ccccc1-n1c(=S)[nH]c2c(sc(=S)n2-c2ccc(C)cc2C)c1=O | -6.57%
79 | Cc1cnc(C(=O)OCC(=O)N2CCc3ccccc32)cn1 | 5.21%
80 | CCCc1[nH]nc2c1C(c1c(C)nn(-c3ccccc3)c1Cl)C(C#N)=C(N)O2 (configuration not stated) | 8.77%
81 | COc1ccc(OC)c(NC(=O)CSc2nc3cccnc3n2C)c1 | -3.05%
82 | CC(C)CCNC(=O)c1cccnc1Sc1ccccc1 | 32.8%
83 | OCCCC1CCCCN1Cc1nc(Cc2ccccc2Cl)no1 (configuration not stated) | -4.56%
84 | Cc1noc(C)c1S(=O)(=O)N(CC(=O)NCc1ccc(Cl)cc1)c1ccc2c(c1)OCO2 | -4.31%
85 | Cc1cccc(C(=O)N2CCc3c([nH]c4ccccc34)C2CC(C)C)n1 (configuration not stated) | 31.8%
86 | COc1ccc(Cl)cc1C(=O)NNC(=S)NC1CCCC1 | 17.1%
87 | COCCCNC(NC(=O)c1ccc(OC)cc1)C(Cl)(Cl)Cl (configuration not stated) | -5.56%
88 | Cc1c(/C=N\NC(=O)c2cc3ccccc3o2)c2ccccc2n1C | 9.72%
89 | Cc1ccc(N2C(=O)SC(N(CC(=O)O)c3ccc(C)cc3)C2=O)cc1 (configuration not stated) | -0.34%
90 | COc1ccccc1NC(=S)NC(=O)C(C)C | -0.07%
91 | Cc1ccc2[nH]c(=O)c(CN3CCCCC3)c(-c3ccccc3)c2c1 | 6.53%
92 | Clc1ccc(-c2cc(C3CCNCC3)[nH]n2)c(Cl)c1 | 94.3% (active)
93 | COC(=O)c1sc2ncccc2c1OCc1ccc(Cl)cc1Cl | -2.34%
94 | O=c1cc(CO)oc(CN2CCC(Cc3ccccc3)CC2)c1O | -2.15%
95 | Cc1cc([N+](=O)[O-])ccc1NCc1cccc([N+](=O)[O-])c1 | -1.47%
96 | O=C(NNC(=S)NC(=O)c1cn(-c2ccccc2)nc1-c1ccccc1)c1ccncc1 | 54.9% (active)
97 | N=C(N)SCc1cccc2ccccc12 | 5.8%
